# Data: PubChem BioAssay AID1508623 (National Center for Advancing Translational Sciences (NCATS), 2021)
# Screen size: about 48,000 compounds; about 450 (0.94%) were called active. Not shown: some 19% with an inconclusive outcome. For the sample, actives were picked, then their nearest neighbours and some compounds at random. A number with no mark means an inactive call. The call rests on the fitted dose curve; in most records, active means well fitted inhibition curve with a large enough effect; inconclusive means small, poorly fitted or top-dose-only effect; inactive means no such curve, though single readings can be large or run the other way.
# Assay: Primary qHTS for Identification of Small Molecule Inhibitors of Huntingtin Promoter Activity; further: nearly all actives have a fitted effect of over 50% in size
# Conditions: HEK293 HTT promoter firefly luciferase reporter (activity 0% = vehicle and -100% = no light), 24 h; series mostly up to 57.5 µM; activity change, negative = inhibition: at the top concentration
# Description: Assay Provider: Russell L. Margolis M.D.
# Department Neurology, Johns Hopkins University School of Medicine, Baltimore, MD
# Huntington's Disease (HD) is a neurodegenerative disorder caused by a CAG repeat expansion in exon 1 of huntingtin (HTT). While there are currently no disease-modifying treatments for HD, recent efforts have focused on development of nucleotide-based therapeutics to lower HTT expression. As an alternative to siRNA or oligonucleotide methods, we hypothesized that suppression of HTT expression might be accomplished by small molecules that either (1) directly decrease HTT expression by suppressing HTT promoter activity or (2) indirectly decrease HTT expression by increasing the promoter activity of HTT-AS, the gene antisense to HTT that appears to inhibit expression of HTT.
# We developed and employed a high throughput screen for modifiers of HTT and HTT-AS promoter activity using luminescent reporter HEK293 cells; of the 52,041 compounds tested, we identified 898 replicable hits. We used a rigorous stepwise approach to assess compound toxicity and the capacity of the compounds to specifically lower huntingtin protein in 5 different cell lines, including HEK293 cells, HD lymphoblastoid cells, mouse primary neurons, HD iPSCs differentiated into cortical-like neurons, and HD hESCs. We found no compounds which were able to lower huntingtin without lowering cell viability in all assays, though the potential efficacy of a few compounds at non-toxic doses could not be excluded.
# SEQUENCE No. (1, 2, 3, etc.); […] (e.g., Cells, Incubation, Reagent, etc.); VALUE and DESCRIPTION.
# 1; Reagent; 4 uL; 2,500 Hek293 luciferase reporter cells per wells
# 3; Compound; 23 nL; Control inhibitor / compound library
# 5; Reagent; 2.5 uL; Firefly Luc reagent; Dual-Glo Luciferase Reporter Assay System (Promega)
# 6; Time; 10 min; room temperature incubation
# 7; Detection; Luminescence; FLuc
# NOTES (numbers refer to sequence above)
# 1; High-throughput screening, measuring luminescence from a Hek293 luciferase reporter, was performed in 1,536 well white-walled tissue-culture treated plates. 2,500 cells were plated in 4 µL of Opti-MEM per well using a Multidrop Combi Reagent Dispenser (ThermoFisher).
# 2; Assay plates were cultured for 24 hours.
# 3; Control inhibitor (PTC124; final concentration of 50 uM) and compound library (at final concentrations of 460 nM - 57.5 uM) were added to the assay plate using the Kalypsis Pintool Robotic System equipped with 1536 pinheads.
# 4; Cells were then incubated for 24 hours at 37 degrees C prior to luminescence measurements.
# 5; In all cases, luminescence was measured using the Dual-Glo Luciferase Reporter Assay System (Promega) following the manufacturer's instructions.
# 6; Room temperature incubation.
# 7; Luminescence signal was obtained using the PerkinElmer ViewLux plate reader. Results were normalized to vehicle control (0% activity) and zero RLU (-100% activity).
# Potency means the concentration at half of the fitted maximal effect.
SMILES,"activity change, negative = inhibition [%]",Potency
Cc1cccc(CSc2nc3ccncc3n2Cc2ccc(C(=O)O)cc2)c1,4.83,
COc1ccccc1Cc1nc2ccccc2nc1SCC(=O)N1CCCc2ccccc21,-3.18,
CSc1nc(-c2ccc(F)cc2)nc2c1Cc1c(CO)cnc(C)c1O2,-12.1,
COC(=O)c1ccc(OC)c(Cn2c(=O)n(Cc3ccccc3)c(=O)c3c2c2cc(OC)ccc2n3C)c1,-9.45,
Cc1ccc(-c2noc(CSc3nnc(-c4ccc(Cl)cc4)n3C)n2)cc1,-27.1,
Cc1ccc(NC(=O)c2oc3ccc(S(=O)(=O)N4CCCCC4)cc3c2C)cc1Cl,-15.5,
Cc1ccc(Cl)cc1N(C)C(=O)Cn1nc(Cc2cccnc2)c2ccccc2c1=O,-22,
O=C(c1cccc(Cl)c1)N1CCN(CCc2ccncc2)CC1,-11.7,
CCOC(=O)c1c(C)oc2nc(C)nc(Nc3ccc(CC)cc3)c12,-7.44,
CCOc1ccc(C(NC(=O)c2cc(OC)c(OC)c(OC)c2)c2cc(Cl)c3cccnc3c2O)cc1 (stereo unspecified),,3.55 µM (active)
CN1C(=O)C[C@H](C(=O)N[C@@H](Cc2cnc[nH]2)C(=O)N2CCC[C@@H]2C(N)=O)NC1=O,9.02,
C[C@@H](NC(=O)c1ncnc(N)c1Cl)c1ncc(C(=O)Nc2cc(C(F)(F)F)c(Cl)cn2)s1,-16.3,
CCOC(=O)c1c(C)[nH]c(CCC(=O)NCCCN2CCN(c3cccc(Cl)c3)CC2)c1C,-29.4,
CCN(CC)S(=O)(=O)c1ccc2c(c1)N(CC(=O)NCC(C)c1ccccc1)C(=O)CO2 (stereo unspecified),-11.4,
CCOc1ccccc1NC(=O)CN1CCN(S(=O)(=O)c2ccc(Br)cc2)CC1,-13.4,
Cc1cc(-c2ccc(C)c(S(=O)(=O)N3c4ccccc4CC3C)c2)on1 (stereo unspecified),,14.1 µM (active)
COc1cc(C(=O)NCC(c2ccc(Cl)cc2)N2CCOCC2)cc(OC)c1OC (stereo unspecified),-3.92,
CC(=O)Nc1cccc(NC(=O)CSc2cn(CC(=O)N3CCCC3)c3ccccc23)c1,-8.94,
COC(=O)c1ccccc1NC(=O)c1cnn(-c2ccc(F)cc2)c1-n1cccc1,-22,
CC(=O)N1CCCc2cc(S(=O)(=O)N3CCC(C(=O)NC4CCCCC4)CC3)ccc21,-20.4,
O=C(Cn1c(=O)nc(-c2ccccc2)c2cc(Cl)ccc21)NCc1ccc(Cl)cc1,-24,
COc1ccc2c(c1)c(=O)c(S(=O)(=O)c1ccc(F)cc1)cn2CC(=O)Nc1ccc(C)cc1C,-9.64,
Cc1cc(C)cc(NC(=O)CSc2oc(-c3ccccc3)nc2S(=O)(=O)c2ccc(Cl)cc2)c1,-14.6,

SMILES,"activity change, negative = inhibition [%]",Potency
CCOc1ccc2nc(N3CCCC(C(=O)Nc4cc(C)ccc4C)C3)sc2c1 (stereo unspecified),38.3,
Cc1ccc(-n2nnnc2CNC(=O)c2ccccc2C)cc1C,1.21,
CC(C)c1ccc(NC(=O)C2CCN(c3nc(-c4ccc(C(C)C)cc4)no3)CC2)cc1,,0.0891 µM (active)
COc1cccc(NC(=O)Cn2c(=O)cc(C)c3c(C)nn(-c4cccc(F)c4)c32)c1,33.6,
COc1ccccc1NC(=O)c1cc(C2CC2)nc2c1c(C)nn2-c1ccc(C)cc1,-10.5,
COc1cccc(-c2n[nH]c3c2C(c2cccc(O)c2)N(C)C3=O)c1 (stereo unspecified),17.8,
COc1ccc(S(=O)(=O)NCc2cccn2Cc2cccc(C)c2)cc1,0,
Cc1sc(C2C(C#N)=C(N)N(c3cccc(Cl)c3)C3=C2C(=O)CCC3)cc1CN1CCOCC1 (stereo unspecified),-8.58,
CCCNC(=O)c1ccc2c(c1)ncn2-c1ccc(C)cc1C,-9.41,
CCOC(=O)c1ccc(NC(=O)c2csc3c2CCCCC3)cc1,-10.1,
COc1ccc(-c2noc(CSc3nc4ccc(C)cc4[nH]3)n2)cc1,,28.2 µM (active)
CCc1nn(CCCC(=O)NC(C)c2ccccc2)c(=O)c2cc3occc3n12 (stereo unspecified),-11,
CCN(CCCNC(=O)c1cc2c(=O)n(CC)c3ccccc3c2s1)Cc1ccccc1,3.33,
CC(C)NC(=O)C1CCC(Cn2c(=O)c3sccc3n(Cc3ccc(F)cc3)c2=O)CC1 (stereo unspecified),-5.63,
Cc1ccc(NC(=O)CSc2nc3c([nH]c4ccccc43)c(=O)n2-c2ccccc2)c(C)c1,-11.7,
CC(C)CC(=O)NCC(c1ccc2c(c1)OCO2)N1CCN(c2ccc(F)cc2)CC1 (stereo unspecified),-14.9,
CCN1CCN(c2ncnc3c2cnn3-c2ccc(C)c(C)c2)CC1,-8.96,
Cc1cc(OCC(=O)NCC2(N(C)C)CCCCC2)cc(C)c1Cl,-5.14,
COc1ccc(OC)c(-n2nnc3c(sc4nc(C)c(Br)c(C)c43)c2=O)c1,-16,
COc1ccc(C(=O)NCC(c2ccc(N(C)C)cc2)N2CCc3ccccc32)c(OC)c1 (stereo unspecified),-17.2,
COc1ccc(Br)cc1C1CC(=O)Nc2c1c(C)nn2-c1nc(C)cc(C)n1 (stereo unspecified),-16.2,
O=S(=O)(c1ccc(Br)cc1)c1nnn2c1nc(N1CCOCC1)c1sccc12,7.1,
COc1ccc(Nc2ncc(C(=O)Nc3cc(C)ccc3OC)c3ccccc23)cc1,-18.3,
